Source: PubChem (several laboratories)
Sampled rows, rich in hits. Any-hit rate of the full collection: about 3.4%.
MITF TRPM1 inh: reduces MITF-dependent TRPM1 promoter luciferase signal. 330,000 compounds, 0.83% hits. inhibition, % at 12.5 µM. SK-MEL-5 TRPM1 promoter luciferase, 24 h;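 active = mean inhibition across replicates of 60% or more, whatever share of single replicates reaches that level; inconclusive = some that reach 60%, reason not given; inactive = mean inhibition across replicates below 60%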
TWEAK Fn14 block: TWEAK-Fn14 signaling inhibition; inhibition, % at 10 µM; 360,000 compounds, 2% hits; TWEAK-stimulated Fn14 reporter cells, luciferase luminescence, 8 h; in the data active = inhibition above about 50%
HIF-2a inh: blocks HIF-2a reporter activity; 786-0 RCC cells HIF-2a reporter, luciferase luminescence, overnight; AID 624352; 360,000 compounds, 0.72% hits; inhibition, % at 18.8 µM;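 active = inhibition of the luminescence signal of 40% or more relative to plate controls, in a single-dose primary screen at 18.75 µM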
TROY signal inh: blocks TROY-dependent signaling in reporter cells. Q293 LMP1-TROYcd NF-kB luciferase reporter, 4 h. inhibition, % at 10 µM. 360,000 compounds, 0.98% hits. AID 1347056;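 active = compounds whose plate-normalised and pattern-corrected inhibition of the luciferase reporter signal at the single screening dose is 50% or more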
Shn3 inh set2: reduces Shn3 3'UTR luciferase signal in osteoblasts | Clone20 osteoblast Shn3 3'UTR firefly luciferase, 24 h | inhibition, % at 12.5 µM | 360,000 compounds, 0.52% hits | AID 588674;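 active = mean inhibition of at least 75% with every replicate also reaching 75%; inconclusive = mean inhibition at least 75% but some replicate below; inactive = mean inhibition below 75%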;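 also: 0% = median of neutral control wells and 100% = pilot-screen positive control compound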
LMP1 NFkB inh: inhibitors of Epstein-Barr LMP1-induced NF-kappaB reporter; LMP1-induced NF-kappaB luciferase reporter cells, luminescence; inhibition, % at 12.5 µM; 350,000 compounds, 0.69% hits; AID 504558; in the data active = inhibition above about 41%; inconclusive = no clear call, values can overlap the other calls;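 also: 0% = neutral control wells and 100% = reference inhibitor control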
Numbers without * were called inactive; ? = inconclusive; · = not tested or not shown.

SMILES	MITF TRPM1 inh	TWEAK Fn14 block	HIF-2a inh	TROY signal inh	Shn3 inh set2	LMP1 NFkB inh
COC(=O)[C@]12CCCCC=C1N(Cc1cccc3ccccc13)C(=O)[C@H](CC(=O)N1CCCC1)C2	·	25.1	-0.5	35.2	·	·
COc1cccc(CNc2nc3cc(-c4ccccc4)sc3c(=O)n2C)c1OC	·	63.2*	-121.4	28.9	24.2	·
Cc1cc(NC(=O)CSc2nnc(-c3ccco3)n2C)no1	-4.9	-5.6	0.6	-3.8	-2.5	70.7*
COc1ccc2ccc(=O)oc2c1CC(=O)C(C)C	·	-21.0	0.5	10.2	-0.9	5.5
O=C(c1noc2c1CSc1ccccc1-2)N1CCN(c2ccc(Cl)cc2)CC1	8.5	5.7	-9.8	-2.6	-3.2	68.3*
CC(=O)c1ccc(N2CCN(c3ccnc4cc(Cl)ccc34)CC2)cc1	10.5	24.6	12.4	3.7	46.4	47.1*
c1ccc(CNc2c3ccccc3nc3ccccc23)cc1	75.5*	-29.8	44.0*	-56.6	68.5	-54.3
COc1cc(C(=O)N/N=C(\C)c2ccccn2)cc(OC)c1OC	39.0	-3.3	-3.5	26.8	-3.2	13.3
COc1ccc(NC(=O)CNc2cc(C)ccc2C)cc1S(=O)(=O)N1CCOCC1	13.4	-14.6	2.4	-7.8	-5.2	0.5
CCOC(=O)C1CCN(C(=O)COc2ccc([N+](=O)[O-])cc2)CC1	4.5	-5.3	19.7	-5.6	12.1	-2.9
CCN(CC)C1=CC(=[N+]2CCCC2)CC(C)(C)C1	46.1	17.1	8.7	7.5	77.4	6.6
COc1ccc(C#Cc2ccc(C3=CC(=O)CC(C)(C)C3=O)cc2)cc1	·	-28.4	-180.8	-56.4	-5.2	-9.6
COc1ccc(N(CC(=O)NC2CC3CCC2C3)S(=O)(=O)c2ccccc2)cc1Cl (centres undefined)	-1.4	90.8*	16.2	10.5	-9.0	-3.2
COc1ccc(NS(=O)(=O)c2cccc(C(=O)N3CCCC3)c2)cc1	7.4	3.5	9.9	-4.0	6.9	2.4
CCCc1nc(SCC(=O)N2CCCc3ccccc32)c2c(=O)n(C)c(=O)n(C)c2n1	·	46.2	15.5	48.3	29.0	-0.7
COc1ccc(C(=O)n2cnc3ccccc32)cc1	-12.1	78.0*	14.9	-5.2	-3.2	8.8
COCCNC(=O)c1cc2cc3ccc(OC)cc3nc2o1	-49.5	-35.8	-89.5	-45.0	-15.9	-7.0
O=C(c1ccsc1)N1CCCC(N2CCN(c3ccccc3F)CC2)C1 (centres undefined)	1.2	94.7*	-12.8	-9.2	4.5	-1.9
CCOc1cccc(CN2CCC(Oc3ccc(C(=O)N4CCCC4)cc3)CC2)c1O	·	-13.3	8.5	-6.8	1.9	-3.0
CCN(CC)S(=O)(=O)c1ccc(C)c(NC(=O)CNCc2ccccc2OC)c1	4.8	-0.6	8.7	-2.8	47.7	-0.9
Cc1ccc(C)c(NC(=S)NC(NC(=O)/C=C/c2ccccc2)C(Cl)(Cl)Cl)c1 (centres undefined)	42.2	54.9*	16.0	29.9	79.1	13.2
NC(=O)CSc1nc2c(c(=O)n1-c1ccccc1)C1(CCCCC1)Cc1ccccc1-2	8.1	36.5	8.0	44.1	5.4	4.7
C=CCn1c(NC(=O)c2ccccc2Cl)c(C#N)c2nc3ccccc3nc21	12.1	13.1	16.4	65.8*	8.4	5.1
O=C(NC(=Nc1nc2ccccc2o1)NC(=O)c1ccccc1)c1ccccc1	-55.5	-16.0	-185.9	-66.5	-13.7	-23.6
CCN1C(=O)[C@@H]2[C@@H]3CN(S(=O)(=O)c4ccc(C)cc4)[C@@H](c4ccccc4Cl)[C@@H]3C(=O)C[C@@H]2C1=O	·	0.1	-0.4	26.2	-10.2	·
SMILES	MITF TRPM1 inh	TWEAK Fn14 block	HIF-2a inh	TROY signal inh	Shn3 inh set2	LMP1 NFkB inh
O=C(CCCN1C(=O)/C(=C/c2ccccc2Cl)SC1=S)NNC(=O)c1ccccc1Cl	40.5	77.7*	92.7*	34.0	11.0	44.0*
Cc1ccccc1NC(=S)N(Cc1cccnc1)Cc1ccco1	-4.0	59.7*	11.5	-20.1	-1.8	2.2
Cc1ccc(S(=O)c2snnc2C)cc1 (centres undefined)	17.3	7.4	19.6	-11.7	-2.8	-1.0
COC(=O)c1c(C)oc2ccc(N(C(=O)c3ccncc3)S(=O)(=O)c3ccc(C)cc3C)cc12	21.1	79.6*	28.1	65.6*	75.3	28.0
COc1ccc(Nc2oc(COc3ccccc3F)nc2C#N)cc1	28.1	56.6*	21.7	-30.6	-6.6	22.9
Cc1ccc2c(c1)N(C)/C(=C/c1cccc[n+]1C)S2	13.6	18.5	-23.5	-6.5	87.5*	6.5
CC(C)(C)NC(=O)NC(=O)CN1CCN(c2ccccc2)CC1	-5.0	4.6	14.1	-3.8	6.5	-1.5
O=C(Nc1cccc(O)c1)c1cc(-c2ccc3c(c2)OCO3)on1	46.1	95.4*	-45.3	64.3*	-12.4	-0.3
COc1ccc(S(=O)(=O)N(C)[C@H]2C[C@H]3c4cc(N5CCN(C)CC5)ccc4CCN3C(=O)[C@H]2[C@H](C)O)cc1	·	-2.4	7.2	7.4	-7.2	0.6
CC(=O)Nc1cccc(NC(=O)CSc2ncc(-c3ccc(Cl)cc3)n2Cc2ccco2)c1	8.8	80.6*	17.3	61.1*	83.8	4.8
O=C(N/N=C1/C(=O)c2cccc3cccc1c23)c1ccc(Cl)cc1	-6.7	106.0*	-72.4	-36.2	6.6	4.4
CC(C)NC(=O)NC(=O)COC(=O)CCCSc1nc2ccccc2s1	0.1	-3.2	13.0	8.1	-2.7	-37.6
COC[C@@H]1CCCN1[C@H]1CS(=O)(=O)N[C@@H]1COCc1ccccc1	·	-15.0	-0.8	-4.0	-14.4	·
O=C(NNCc1ccccc1)c1ccccc1	2.5	64.8*	-65.8	24.4	-12.8	17.4
Oc1ccc(CCNc2c3ccccc3nc3ccccc23)cc1O	72.0*	-25.7	53.7*	-28.9	-21.5	-9.2
CCOc1ccccc1-n1nnnc1SCC(=O)NC(=O)Nc1ccc2c(c1)OCCO2	-0.4	69.6*	6.1	24.7	39.0	2.2
Nc1cc2c(cc1Cl)-c1ccc(Cl)cc1C2	·	-41.0	-243.2	-61.4	-62.8	·
